Experimental data taken from PubChem BioAssay (Tox21).
Results filed as inconclusive are left out. Unmarked numbers belong to inactive results. The call rests on the fitted dose curve; in most records, active means well fitted cell-killing curve with a large enough effect in the repeat runs; inconclusive means weak or mixed curves, or effect the other way; inactive means no such curve, though single readings can be large or run the other way.

Experiment: qHTS assay to identify small molecule antagonists of the retinoid-related orphan receptor gamma (ROR-gamma) signaling pathway - cell viability counter screen (AID 1159520); further: nearly all actives have a fitted effect of over 50% in size
Details: Tet-on RORgamma CHO cells viability, ATP luminescence, 16 h; series mostly up to 92.4 µM; activity, negative = cytotoxicity: at the top concentration
Excerpt: U.S. Tox21 Program National Center for Advancing Translational Sciences [NCATS] NIH Chemical Genomics Center [NCGC] U.S. Environmental Protection Agency [EPA] National Institutes of Environmental Health Sciences [NIEHS] National Toxicology Program [NTP] U.S. Food and Drug Administration [FDA] Tox21 Assay Overview: Nuclear steroid hormone receptors are involved in many biological processes including inflammatory responses, cell proliferation, and apoptosis. Environmental factors or compounds disrupting these nuclear receptor pathways and gene expression may promote susceptibility to immunotoxicants and autoimmune diseases. One important group of these expression factors are the retinoid-related orphan receptors. To assess compounds that may interfere with the retinoid-related orphan receptor gamma (ROR-gamma) transcription factor, a cell-based luciferase assay was used. The CHO cell-based assay utilizes a TET-inducible ROR expression factor and ROR response element-LUC reporter gene. Reporter gene activity was induced using Doxycycline Hyclate and measured after 16 hr incubation. Tet-on ROR gamma CHO cells were used to screen against the Tox21 10K compound library for cytotoxicity by measuring the viability of the cells based on the quantitation of the ATP.
Tox21 Assay Protocol Summary: Tet-on ROR gamma CHO cells were dispensed at 1,000 cells in 4 uL of culture medium per well into white wall/solid bottom 1536-well plates using a Multidrop Combi (Thermo Scientific, Waltham, MA) dispenser. Following incubation at 37 C and 5% CO2 for 4 hr, 23 nL of compounds dissolved in DMSO, positive controls or DMSO only were transferred by a Pintool station (Kalypsys, San Diego, CA) and after 2 hr incubation at 37 C, one ul of 1 uM (final concentration) of Doxycycline Hyclate was added to all the wells by using a Flying Reagent Dispenser (FRD) (Aurora Discovery, San Diego, CA). After 16 hr incubation at 37 C and 5% CO2, 5 uL of CellTiter-Glo reagent (Promega Corporation, Madison, WI) was added to each assay plate using FRD. After 30 min incubation at room temperature, luminescence was quantified on a ViewLux plate reader (Perkin Elmer, Waltham, MA).
On the % scale 0 is the no-effect control and ±100 the full control effect.

Row | Compound | activity, negative = cytotoxicity
1 | CC(C)CC#N | 4.14%
2 | O=C1CN2CCOC2(c2ccccc2Cl)c2cc(Cl)ccc2N1 (stereo not given) | -4.19% [at 42.5 µM]
3 | O=[N+]([O-])c1cccc(O)c1 | -3.03%
4 | CC1=NNC(=O)N(/N=C/c2cccnc2)C1 | 6.25%
5 | Cc1ncc2n1-c1ccc(Cl)cc1C(c1ccccc1F)=NC2 | -4.73% [at 42.5 µM]
6 | O=C(Oc1ccc(Br)cc1)N1CCN2CCC1CC2 | 5.24%
7 | CNC(=O)Oc1ccccc1C1OCCO1 | -6.6%
8 | CC(C)(C)NCC(O)c1cc(Cl)c(N)c(Cl)c1 (stereo not given) | 5.54% [at 42.5 µM]
9 | CC(C)CP(=S)(S)CC(C)C | -12.1%
10 | COc1cc(OC)nc(NC(=O)NS(=O)(=O)c2ncccc2C(=O)N(C)C)n1 | 1.58%
11 | ClC(Br)Br | 6.58%
12 | CSc1nc(N=[N+]=[N-])nc(NC(C)C)n1 | -17.3%
13 | OC(Cn1cncn1)(c1ccc(F)cc1)c1ccccc1F (stereo not given) | -6.18%
14 | CCOP(=S)(OCC)Oc1ncn(-c2ccccc2)n1 | 0.133%
15 | Nc1cnn(-c2ccccc2)c(=O)c1Cl | -4.1%
16 | C[C@]1(O)CC[C@H]2[C@@H]3CCC4=CC(=O)CC[C@]4(C)[C@@]3(F)[C@@H](O)C[C@@]21C | -4.13%
17 | C=C(C)CN(CC)c1c([N+](=O)[O-])cc(C(F)(F)F)cc1[N+](=O)[O-] | 8.29%
18 | CC1=C(C(=O)O)N2C(=O)[C@@H](N)[C@H]2SC1 | 0.102% [at 19 µM]
19 | Nc1cc2c3c(c1)C(c1ccccc1)=N[C@@H](NC(=O)c1cccnc1)C(=O)N3CC2 | -1.26%
20 | O=C(O)c1ccc2[nH]cc(CCCCN3CC=C(c4ccccc4)CC3)c2c1 | 1.97% [at 42.5 µM]

Row | Compound | activity, negative = cytotoxicity
21 | Clc1cccc(N2CCNCC2)c1 | -0.714% [at 42.5 µM]
22 | COc1cc2c(cc1OC)[C@@]13CCN4CC5=CCO[C@H]6CC(=O)N2[C@H]1[C@H]6[C@H]5C[C@H]43 | 5.43%
23 | CC(CC(C#N)(c1ccccc1)c1ccccc1)N(C)C (stereo not given) | 2.09%
24 | CC(=O)[C@H]1CC[C@H]2[C@@H]3CC[C@H]4C[C@H](O)CC[C@]4(C)[C@H]3C(=O)C[C@]12C | 0.695% [at 42.5 µM]
25 | CC(COc1ccc(Oc2ccccc2)cc1)Oc1ccccn1 (stereo not given) | -11.8%
26 | NC(=O)c1cc([N+](=O)[O-])cc([N+](=O)[O-])c1 | -0.249% [at 42.5 µM]
27 | CC1(C)C(=O)NC(=O)NC1=O | -15.5%
28 | COC(=O)c1ccccc1S(=O)(=O)NC(=O)Nc1nc(C)cc(C)n1 | 5.55%
29 | COC(=O)C(C)Oc1ccc(Oc2ccc(Cl)cc2Cl)cc1 (stereo not given) | -1.58%
30 | C#C[C@]1(O)C=C[C@H]2[C@@H]3CCC4=CC(=O)CC[C@@H]4[C@H]3CC[C@@]21CC | -5.02% [at 42.5 µM]
31 | CCC(C)(C)c1cc(-n2nc3ccccc3n2)c(O)c(C(C)(C)CC)c1 | 5.32%
32 | CC(N)=S | 0.238%
33 | CCN(CC)c1nc(C)cc(OP(=S)(OC)OC)n1 | -10.4%
34 | COc1cc(OC)nc(Oc2cccc(Oc3nc(OC)cc(OC)n3)c2C(=O)O)n1 | 7.53%
35 | CCC1(c2ccccc2)C(=O)N=C(O)NC1=O (stereo not given) | -16.3%
36 | CCN(Cc1ccc(Cl)nc1)/C(=C/[N+](=O)[O-])NC | 4.03% [at 42.5 µM]
37 | [As]#[In] | 3.96%
38 | CN1CCC(O)(c2ccc(F)cc2)C(C(=O)c2ccc(F)cc2)C1 (stereo not given) | 3.71% [at 42.5 µM]
39 | CCC(=O)c1ccccc1 | 5.42%
40 | COP(=S)(OC)Oc1ccc(S(N)(=O)=O)cc1 | 0.445% [at 42.5 µM]
